# Assay results: PubChem BioAssay (EPA / NIEHS)
# “And” between values parts separate entries of the source, which are not always exact repeats. Equal entries are not always repeated. Inconclusive results are not listed. The source made the active and inactive calls. How the source made its calls, unless noted: active means hit-call score of the fitted dose curve at least 0.9, where 1 is the maximum; inactive means score below 0.9.
# What was measured:
# [1] = target: Estrogen receptor (Homo sapiens) (UniProt P03372); experiment: CCTE_Deisenroth_AIME_384WELL_LUC_Shift: CCTE's 384-well Estrogen Receptor Transactivation Assay with AIME metabolic competence data shift (ERTA luciferase; difference in metabolism positive and negative), Deisenroth Lab (AID 2284041);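 further: shift is response with S9 minus without S9 so positive means metabolism raised ER signal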
# Method in brief: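 Here, parent compounds undergo 2 h phase I metabolism by PB/BNF-induced rat S9 before 24 h transactivation in VM7Luc4E2 cells; the curve models S9-positive minus S9-negative response over a 10-point series.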
# [2] = CCTE_Shafer_MEA_dev_active_electrodes_number: CCTE's Neural Network Formation Assay for Number of Active Electrodes, Shafer Lab (AID 2284040; active means hit-call score of the fitted dose curve at least 0.9, where 1 is the maximum;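 on AC50: potency for loss of active electrodes versus DMSO so lower counts are hits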)
# Method in brief: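 Primary rat cortical neurons on 16-electrode MEA wells, exposed from day 0 through day 12 with compound renewed at DIV 5 and 9 feeds. Active electrodes (mean firing ≥5 spikes/min) counted at DIV 5, 7, 9, 12; trapezoidal AUC across days, loss-of-signal versus DMSO.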
# [3] = CCTE_Shafer_MEA_dev_burst_rate: CCTE's Neural Network Formation Assay for Burst Rate, Shafer Lab (AID 2284042);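 on AC50: potency for loss of burst rate below DMSO control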
# Method in brief: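 Rat primary cortical cultures on PEI/laminin MEA; compound from plating, re-dosed at DIV 5, 9 media change. Single-electrode bursts/recording length, well mean of active electrodes; AUC over DIV 5–12 recordings; loss-of-signal vs DMSO.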
# [4] = CCTE_Shafer_MEA_dev_burst_duration_mean: CCTE's Neural Network Formation Assay for Mean Burst Duration, Shafer Lab (AID 2284045);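 on AC50: curve fitted for loss meaning shorter burst duration than DMSO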
# Method in brief: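 Primary rat cortical neurons on PEI-coated 16-electrode MEA wells, exposed from plating through day 12 with compound renewed at DIV 5 and 9; spontaneous activity recorded days 5, 7, 9, 12. Well-mean burst duration collapsed as trapezoidal AUC, fitted for loss versus DMSO.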
# [5] = CCTE_Shafer_MEA_dev_interburst_interval_mean: CCTE's Neural Network Formation Assay for Mean Interburst Interval, Shafer Lab (AID 2284046);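 further: well-mean interburst interval of bursting electrodes as AUC over four recording days; curve fitted for decrease in interburst interval relative to DMSO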
# Method in brief: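 Rat cortical neurons, 1.5 x 10^5 cells/well, 48-well MEA; compound from day 0 through DIV 12, media and treatment renewed DIV 5/9. Recordings DIV 5, 7, 9, 12; well-mean interburst interval → trapezoidal AUC, loss direction vs DMSO.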
# [6] = CCTE_Shafer_MEA_dev_inter_network_spike_interval_mean: CCTE's Neural Network Formation Assay for Mean Inter-network Spike Interval, Shafer Lab (AID 2284047)
# Method in brief: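 Primary rat cortical neurons on PEI-coated 48-well MEAs (16 electrodes/well) were exposed from plating day 0 to DIV 12, with dosing renewed at DIV 5 and 9. Recordings at DIV 5, 7, 9, 12 were collapsed by trapezoidal AUC, loss-of-signal fit vs DMSO.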
# [7] = CCTE_Shafer_MEA_dev_network_spike_number: CCTE's Neural Network Formation Assay for Number of Network Spikes, Shafer Lab (AID 2284048);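 further: synchronized bursts across electrodes counted on days 5 7 9 12 and integrated as AUC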;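 on AC50: fit as a loss of signal meaning fewer network spikes than DMSO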
# Method in brief: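 Primary rat cortical neurons were seeded at 1.5 x 10^5 cells/well on PEI-coated 16-electrode MEA wells with laminin, exposed from plating day 0, compound renewed at DIV 5 and 9. Network spikes were recorded on days 5, 7, 9, 12 and summarized as trapezoidal AUC versus DMSO.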
# [8] = CCTE_Shafer_MEA_dev_network_spike_peak: CCTE's Neural Network Formation Assay for Mean Number of Electrodes in Network Spike, Shafer Lab (AID 2284049);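 on AC50: fitted for loss of signal meaning fewer electrodes in network spikes than DMSO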
# Method in brief: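 Continuous 12-day exposure of rat cortical cultures, starting at plating, on MEA plates. Endpoint: electrodes participating in network-spike peaks, AUC across DIV 5–12, DMSO as negative control.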
# [9] = CCTE_Shafer_MEA_dev_spike_duration_mean: CCTE's Neural Network Formation Assay for Mean Spike Duration, Shafer Lab (AID 2284051);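 further: mean network spike duration pooled as area under curve over DIV 5 to 12 recordings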;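 on AC50: potency for a decrease in mean network spike duration versus DMSO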
# Method in brief: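 Rat cortical primary cultures, 48-well MEA (16 electrodes/well); compound from plating, renewed DIV 5, 9. Network spike duration (AxIS adaptive detector) recorded DIV 5/7/9/12, combined as trapezoidal AUC; loss direction vs DMSO.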
# [10] = CCTE_Shafer_MEA_dev_network_spike_duration_std: CCTE's Neural Network Formation Assay for Standard Deviation of Network Spike Duration, Shafer Lab (AID 2284052);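 further: area under curve of spike duration SD across recording days 5 to 12; hits are decreases in network spike duration SD versus DMSO vehicle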
# Method in brief: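 Rat cortical cultures, 1.5 x 10^5 cells/well, exposed continuously from plating to DIV 12 with media/compound renewal at DIV 5, 9. Spontaneous activity recorded DIV 5/7/9/12, AxIS adaptive spike detector; AUC across days; negative direction vs DMSO.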
# [11] = CCTE_Shafer_MEA_dev_per_network_spike_spike_number_mean: CCTE's Neural Network Formation Assay for Mean Number of Spikes in a Network Spike, Shafer Lab (AID 2284053);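 on AC50: fitted as decrease in spikes per network spike relative to DMSO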
# Method in brief: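 Rat cortical primary cultures on 48-well MEA; compound from day 0, re-dosed with full media change DIV 5, 9. Recorded DIV 5, 7, 9, 12; spikes in 0.05 s window at network-spike peak ÷ total network spikes; AUC; loss vs DMSO.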
# [12] = CCTE_Shafer_MEA_dev_per_network_spike_spike_percent: CCTE's Neural Network Formation Assay for Percent of Spikes in a Network Spike, Shafer Lab (AID 2284054)
# Method in brief: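 Primary rat cortical neurons on 16-electrode MEA wells (PEI-coated, laminin at plating), exposed from day 0 with renewal at DIV 5 and 9; spikes within 0.05 s of network-spike peaks over total spikes, AUC across days 5, 7, 9, 12.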
# [13] = CCTE_Shafer_MEA_dev_LDH: CCTE's Lactate Dehydrogenase Assay for Cytotoxicity in the Neural Network Formation Assay, Shafer Lab (AID 2284068; active means hit-call score of the fitted dose curve at least 0.9, where 1 is the maximum;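 further: exposure for twelve days from plating with re-dosing on DIV 5 and 9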)
# Method in brief: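 Rat cortical primary neurons, MEA culture; dosing day 0–12, full medium plus compound exchange DIV 5, 9. Read-out: LDH enzyme activity, spectrophotometric. DMSO = negative control/baseline; signal loss → cytotoxicity.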
# [14] = CCTE_Shafer_MEA_acute_AB: CCTE's Alamar Blue Assay for Cytotoxicity in the Neural Acute Assay, Shafer Lab (AID 2284069; active means hit-call score of the fitted dose curve at least 0.9, where 1 is the maximum;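 further: active compounds lower the viability signal compared with DMSO wells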)
# Method in brief: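 Read-out: resazurin fluorescence (ex 544, em 590 nm) after CTB reagent at 1:6 dilution in fresh media. Cells: primary rat cortical neuron networks, DIV 13 or 15, chemically exposed on MEA plates; DMSO as negative control/baseline.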
# [15] = CCTE_Shafer_MEA_dev_AB: CCTE's Alamar Blue Assay for Cytotoxicity in the Neural Network Formation Assay, Shafer Lab (AID 2284083; active means hit-call score of the fitted dose curve at least 0.9, where 1 is the maximum;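 further: resazurin reduction fluorescence as viability of cultured neurons; twelve days of exposure from plating with re-dosing on DIV 5 and 9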)
# Method in brief: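 Rat cortical primary cultures, 1.5 x 10^5 cells/well on MEA; continuous compound exposure over 12 days of network development, re-dosed with full medium change DIV 5 and 9. Alamar Blue fluorescence; loss of signal = cytotoxicity vs DMSO baseline.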
# [16] = CCTE_Shafer_MEA_dev_mutual_information_norm: CCTE's Neural Network Formation Assay for Mutual Information Normalization, Shafer Lab (AID 2284091);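 on AC50: mutual information between electrodes summarised as area under curve across four recording days; potency is for a decrease in mutual information relative to DMSO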
# Method in brief: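 Rat cortical cultures, 48-well MEA, continuous exposure DIV 0–12 with full media/compound change DIV 5 and 9. Readout: inter-electrode mutual information, AxIS adaptive spike detection; AUC across DIV 5/7/9/12 recordings; DMSO baseline, negative fitting direction.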
# [17] = CCTE_Shafer_MEA_dev_correlation_coefficient_mean: CCTE's Neural Network Formation Assay for Mean Correlation Coefficient, Shafer Lab (AID 2284093);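 on AC50: well mean pairwise spike train correlation integrated as AUC over recording days 5 to 12; potency fitted for loss of correlation relative to DMSO vehicle wells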
# Method in brief: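 Rat cortical cultures, 1.5 x 10^5 cells/well, dosed from day 0 for 12 days. Spontaneous spikes recorded DIV 5/7/9/12; electrode-pair correlation coefficients averaged, AUC taken. Fit in loss direction vs DMSO.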
# DIO3 (gene 1735) = experiment: CCTE_GLTED_hDIO3: CCTE's human Deiodinase 3 (DIO3) Inhibition Assay, Great Lakes Toxicology and Ecology Division (GLTED) Lab (AID 2284055; active means hit-call score of the fitted dose curve at least 0.9, where 1 is the maximum;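 further: potency is for inhibition seen as loss of released iodide signal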)
# Method in brief: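 Absorbance from the Sandell-Kolthoff reaction reports iodide released by human DIO3 during a 3-hour incubation with chemical. Inhibition scored as signal loss against DMSO controls.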
# Chain of Estrogen receptor (Homo sapiens) (P03372 whole entry, looked up): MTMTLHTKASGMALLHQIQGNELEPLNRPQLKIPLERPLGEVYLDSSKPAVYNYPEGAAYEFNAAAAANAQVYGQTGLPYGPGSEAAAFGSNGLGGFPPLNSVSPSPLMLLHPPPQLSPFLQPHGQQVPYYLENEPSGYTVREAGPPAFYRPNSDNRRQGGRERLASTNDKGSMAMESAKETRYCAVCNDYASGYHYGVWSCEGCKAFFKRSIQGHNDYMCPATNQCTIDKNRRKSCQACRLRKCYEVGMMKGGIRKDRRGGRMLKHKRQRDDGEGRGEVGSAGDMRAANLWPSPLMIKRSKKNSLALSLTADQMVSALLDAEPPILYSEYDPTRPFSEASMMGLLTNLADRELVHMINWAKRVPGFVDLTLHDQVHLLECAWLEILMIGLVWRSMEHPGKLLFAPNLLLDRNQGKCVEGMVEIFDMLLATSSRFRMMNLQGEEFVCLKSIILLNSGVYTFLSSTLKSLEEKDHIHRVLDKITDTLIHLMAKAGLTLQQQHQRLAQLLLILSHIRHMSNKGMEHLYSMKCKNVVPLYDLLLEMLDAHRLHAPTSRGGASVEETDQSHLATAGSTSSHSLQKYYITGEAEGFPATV
smiles,measurement,setting,value
Cc1ccc(N)cc1Cl,outcome,[1],inactive
CC(C)(C)c1cc(O)ccc1O,AC50,[2],6.05 µM (active)
same,AC50,[1],30.7 µM (active)
same,outcome,[3],inactive
same,outcome,[4],inactive
same,outcome,[5],inactive
same,outcome,[6],inactive
same,outcome,[7],inactive
same,AC50,[8],10 µM (active)
same,AC50,[9],9.62 µM (active)
same,outcome,[10],inactive
same,AC50,[11],5.63 µM (active)
same,AC50,[12],5.23 µM (active)
same,AC50,[13],15 µM (active)
same,outcome,[14],inactive
same,AC50,[15],15.2 µM (active)
same,AC50,[16],2.1 µM (active)
same,AC50,[17],6.2 µM (active)
O=C(NCO)NCO,outcome,[1],inactive
NNC(=S)NN,outcome,[1],inactive
CC1(C)CCC(Cc2ccc(Cl)cc2)C1(O)Cn1cncn1 (configuration not stated),outcome,[1],inactive
O=C(Cc1ccccc1)c1ccccc1,outcome,[1],inactive
ClC1(Cl)C2(Cl)C3(Cl)C4(Cl)C(Cl)(Cl)C5(Cl)C3(Cl)C1(Cl)C5(Cl)C24Cl (configuration not stated),AC50,[2],2.07 µM (active)
same,AC50,[3],2.64 µM (active)
same,outcome,[4],inactive
same,AC50,[5],3.37 µM (active)
same,outcome,[6],inactive
same,AC50,[7],0.888 µM (active)
same,AC50,[8],2.32 µM (active)
same,AC50,[9],2.35 µM (active)
same,AC50,[10],1.03 µM (active)
same,AC50,[11],2.68 µM (active)
same,AC50,[12],2.32 µM (active)
same,AC50,[13],1.92 µM (active)
same,outcome,[14],inactive
same,AC50,[15],2.83 µM (active)
same,AC50,[16],2.05 µM (active)
same,AC50,[17],2.41 µM (active)
CCC(=O)C(CC(C)N(C)C)(c1ccccc1)c1ccccc1 (configuration not stated),AC50,[2],3.55 µM (active)
same,AC50,[3],4.16 µM (active)
same,outcome,[4],inactive
same,AC50,[5],4.24 µM (active)
same,outcome,[6],inactive
same,outcome,[7],inactive
same,AC50,[8],4.26 µM (active)
same,AC50,[9],3.49 µM (active)
same,outcome,[10],inactive
same,AC50,[11],3.36 µM (active)
same,AC50,[12],7.25 µM (active)
same,AC50,[13],7.25 µM (active)
same,outcome,[14],inactive
same,outcome,[15],inactive
same,AC50,[16],6.23 µM (active)
same,AC50,[17],7.25 µM (active)
Cn1sc(Cl)cc1=O,AC50,[2],4.47 µM (active)
same,AC50,[3],5.73 µM (active)
same,AC50,[4],7.64 µM (active)
same,AC50,[5],7.54 µM (active)
same,outcome,[6],inactive
same,AC50,[7],4.45 µM (active)
same,AC50,[8],3.57 µM (active)
same,AC50,[9],7.62 µM (active)
same,AC50,[10],1.84 µM (active)
same,AC50,[11],3.51 µM (active)
same,AC50,[12],7.62 µM (active)
same,AC50,[13],4.61 µM (active)
same,AC50,[15],5.49 µM (active)
same,AC50,[16],3.45 µM (active)
same,AC50,[17],4.5 µM (active)
O=C(O)C(F)(F)C(F)(F)C(F)(F)C(F)(F)C(F)(F)C(F)(F)C(F)(F)C(F)(F)C(F)(F)C(F)(F)F,outcome,[2],inactive
same,outcome,[3],inactive
same,outcome,[4],inactive
same,outcome,[5],inactive
same,outcome,[6],inactive
same,outcome,[7],inactive
same,outcome,[8],inactive
same,outcome,[9],inactive
same,outcome,[10],inactive
same,outcome,[11],inactive
same,outcome,[12],inactive
same,AC50,DIO3 (gene 1735),19.9 µM (active) and 25.1 µM (active)
same,outcome,[13],inactive
same,outcome,[14],inactive
same,outcome,[16],inactive
same,outcome,[17],inactive
O=C(O)C(F)(F)C(F)(F)C(F)(F)C(F)(F)C(F)(F)C(F)(F)F,outcome,[3],inactive
same,outcome,[4],inactive
same,outcome,[5],inactive
same,outcome,[6],inactive
same,outcome,[7],inactive
same,outcome,[8],inactive
same,outcome,[9],inactive
same,outcome,[10],inactive
same,outcome,[11],inactive
same,outcome,[12],inactive
same,outcome,[16],inactive
same,outcome,[17],inactive
